Screens as filed in PubChem.
PINK1 modulator: changes PINK1 expression. PINK1 immunofluorescence, high-content cytometry, 24 h. Potency, µM (titrated, usually from 76.6 µM), usual class: activators. 410,000 compounds, 0.2% hits; active = well fitted activation curve with a large enough effect; inconclusive = small, poorly fitted or top-dose-only effect; cell line not stated here; also: nearly all actives have a fitted effect of over 65% in size
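A stable cell line was treated with compounds at 5 concentrations for 24 hours, with CCCP as control. PINK1 levels and mitochondrial localization were measured by immunofluorescence with mitochondrial, cell and nuclear markers after fixation, read by laser-scanning cytometry.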
Menin MLL FP FL: displaces fluorescein MLL peptide from human menin. 290,000 tested, under 10 active. AID 1766. Fluorescence polarization, fluorescein-MLL peptide displacement from menin. FP activity change, % at 61.4 µM; active = well fitted curve in the direction sought with a large enough effect in the polarisation, not every such curve was filed as active; inconclusive = small, poorly fitted or top-dose-only effect, or effect the other way, or a change in a side signal; inactive = no such curve, though single readings can be large or run the other way; the % refers to the polarisation
MLL CXXC-DNA inh: inhibitors of human MLL CXXC domain-DNA interaction. Q03164. MLL-CXXC / FITC-HOXA9 DNA fluorescence polarization. Potency, µM (series often up to 115 µM), hits mostly inhibitors. 290,000 compounds, 0.037% hits. AID 2662; active = well fitted inhibition curve with a large enough effect in the polarisation, with a control signal flat, not every such curve was filed as active; inconclusive = small, poorly fitted or top-dose-only effect, or effect the other way, or a change in a side signal; inactive = no such curve, though single readings can be large or run the other way; the % refers to the polarisation
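Purified MLL-CXXC (added from a 7 uM solution) was preincubated 5 min at ambient with pinned compounds in 50 mM Tris-HCl pH 7.5, 50 mM NaCl, 1 mM DTT, 0.05% BSA. Fluorescein-labeled HOX-A9 DNA (50 nM solution) followed, 30 min, then polarization read.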
Epigenetic derep: epigenetic control regulation, reporter derepression. Potency, µM (highest dose often 53.9 µM), hits mostly activators. 280,000 compounds, 0.2% hits. murine LDR cells, GFP reporter derepression, 30 h; also: nearly all actives have a fitted effect of over 60% in size
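Derepression of a silenced CMV-GFP reporter in murine LDR cells is scored by enumerating GFP-positive cells with a laser-scanning microplate cytometer after 30 hours of treatment at 37 C.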
Menin-MLL TR inh: displaces Texas Red mutant MLL peptide from human menin; O00255; Menin + Texas Red MLL mutant peptide, fluorescence polarization; Potency, µM (series often up to 61.6 µM), actives largely listed as inhibitors; 270,000 compounds, 0.23% hits; AID 1768; active = well fitted inhibition curve with a large enough effect in the polarisation, with a control signal flat, not every such curve was filed as active; inconclusive = small, poorly fitted or top-dose-only effect, or effect the other way, or a change in a side signal; inactive = no such curve, though single readings can be large or run the other way; the % refers to the polarisation
Target sequence (O00255 whole entry, looked up): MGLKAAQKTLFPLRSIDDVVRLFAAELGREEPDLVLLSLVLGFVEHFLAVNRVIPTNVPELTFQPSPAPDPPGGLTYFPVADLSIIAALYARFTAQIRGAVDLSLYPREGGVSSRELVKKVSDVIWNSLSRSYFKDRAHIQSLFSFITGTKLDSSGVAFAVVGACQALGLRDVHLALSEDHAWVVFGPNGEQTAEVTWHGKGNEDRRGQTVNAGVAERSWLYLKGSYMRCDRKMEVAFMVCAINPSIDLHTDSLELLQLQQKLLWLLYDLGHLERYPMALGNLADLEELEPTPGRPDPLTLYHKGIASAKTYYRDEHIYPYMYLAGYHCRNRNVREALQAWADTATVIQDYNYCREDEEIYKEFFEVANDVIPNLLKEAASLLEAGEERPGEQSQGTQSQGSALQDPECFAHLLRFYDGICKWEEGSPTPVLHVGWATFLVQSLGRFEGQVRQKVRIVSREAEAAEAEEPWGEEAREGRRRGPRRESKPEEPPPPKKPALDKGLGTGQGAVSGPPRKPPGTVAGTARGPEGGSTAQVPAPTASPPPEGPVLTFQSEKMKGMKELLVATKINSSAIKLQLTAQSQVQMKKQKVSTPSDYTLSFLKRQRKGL
ClpP mod: qHTS Assay for Activators of ClpP; 340,000 compounds, 1.9% hits; ATP-dependent Clp protease proteolytic subunit (Bacillus subtilis (strain 168)), P80244; AID 651965, 2013; Potency, µM (series often up to 57.5 µM); purified B. subtilis ClpP, FRET peptide cleavage, 20 min; active = well fitted falling curve with a large enough effect; inconclusive = small, poorly fitted or top-dose-only effect; inactive = no such curve, though single readings can be large or run the other way; also: the source files actives as falling curves though it sought activators and does not explain the sign; nearly all actives have a fitted effect of over 65% in size
Target sequence (P80244 whole entry, looked up): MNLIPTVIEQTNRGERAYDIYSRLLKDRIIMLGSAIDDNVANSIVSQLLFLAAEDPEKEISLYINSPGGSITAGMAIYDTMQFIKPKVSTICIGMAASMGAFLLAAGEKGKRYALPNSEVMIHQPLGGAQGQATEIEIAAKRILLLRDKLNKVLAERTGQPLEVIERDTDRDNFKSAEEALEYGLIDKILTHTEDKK
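Purified B. subtilis ClpP, 10 microg/mL final in Tris/HCl pH8 with KCl, BSA, glycerol and Tween-20, cleaved an Abz/nitrotyrosine-quenched decapeptide. Fluorescence (ex 320, em 430) was read at 0 and 20 min at room temperature. Delta was normalized to 5.8 microM ADEP and DMSO/no-enzyme controls.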
MLL CXXC Fl: inhibitors of human MLL CXXC domain-DNA interaction; AID 624160; Potency, µM (series often up to 345 µM), usual class: inhibitors; shares compounds with MLL CXXC-DNA inh; MLL CXXC-DNA binding, fluorescein FP; 200 compounds, 70% hits; also: nearly all actives have a fitted effect of over 80% in size
MLL CXXC FP-TR: MLL CXXC-DNA interaction inhibition, Texas Red FP; shares compounds with MLL CXXC-DNA inh; 200 compounds, 40% hits; MLL CXXC-DNA binding, Texas Red fluorescence polarization; Potency, µM (highest dose often 345 µM), most hits filed as inhibitors; also: nearly all actives have a fitted effect of over 75% in size
MLL CXXC HTRF: disrupts human MLL CXXC domain binding to DNA by HTRF. Potency, µM (doses to about 172 µM), actives largely listed as inhibitors. shares compounds with MLL CXXC-DNA inh. MLL CXXC-DNA binding, HTRF, biochemical. 210 compounds, 30% hits; also: nearly all actives have a fitted effect of over 80% in size
ClpP inh valid: inhibits B. subtilis ClpP protease, hit validation | shares compounds with ClpP mod | 470 compounds, 40% hits | purified B. subtilis ClpP, FRET-FV substrate cleavage, 20 min | Potency, µM (highest dose often 57.5 µM), usual class: inhibitors; also: nearly all actives have a fitted effect of over 70% in size
Hits are given with their value; i = inactive; ? = inconclusive; nt = no result shown. Shown are actives, neighbours in structure and some others; about 1.9% of the full set was active somewhere. Unless noted, calls follow the shape of the dose curve; as a rule, active = well fitted curve in the direction sought with a large enough effect; inconclusive = small, poorly fitted or top-dose-only effect, or another doubt; inactive = no such curve, though single readings can be large; an effect the other way counts as inactive or inconclusive.

SMILES | PINK1 modulator | Menin MLL FP FL | MLL CXXC-DNA inh | Epigenetic derep | Menin-MLL TR inh | ClpP mod | ClpP inh valid | others
CC1(C)Cc2c(c(-c3ccco3)nc3sc4c(NCCCO)ncnc4c23)CO1 | i | i | i | i | nt | i | nt
Cc1cccc(NC(=O)Nc2ccncc2)c1 | i | i | ? | i | i | i | nt
COc1ccc(-c2nc(C#N)c(NCc3ccco3)o2)cc1 | i | i | ? | i | ? | i | nt
COc1ccc(NC(=O)c2ccco2)cc1NC(=O)COc1cc(C)ccc1C(C)C | i | nt | nt | i | nt | i | i
Cc1ccc(OCCC(=O)OCC(=O)Nc2ccc3[nH]c(=O)[nH]c3c2)cc1 | i | nt | nt | nt | nt | i | nt
Cc1ccc2oc(-c3cccc(NC(=O)c4cccc5c(Cl)cccc45)c3)nc2c1 | i | nt | nt | i | nt | i | nt
Cn1cc(CN2CCC(Oc3ccc(C(=O)N4CCCCC4)cc3)CC2)cn1 | i | i | i | nt | i | i | nt
O=C(Cc1cccc(F)c1)NO | i | nt | nt | nt | nt | i | nt
CCc1nc2c(OCCC3CCCCC3)cccn2c1N(C=O)Cc1ccc(OC)cc1 | ? | nt | nt | nt | nt | i | nt
Cc1c(C(=O)N2CCCCCC2)sc2ncnc(NCC3CCCO3)c12 (stereo unspecified) | i | nt | nt | nt | nt | nt | nt
CCCNC(=O)c1cnc2sc(N3CCCCCC3)nn2c1=O | i | nt | nt | i | nt | 3.2µM | i
O=C(O)c1cccc(NC(=O)c2ccc3c(c2)C(=O)N(CC2CCCO2)C3=O)c1 (stereo unspecified) | nt | i | i | i | i | i | nt
CCc1sc(C(C2C(=O)CC(C)(C)CC2=O)C2C(=O)CC(C)(C)CC2=O)cc1[N+](=O)[O-] | i | i | ? | i | i | nt | nt | MLL CXXC Fl=i;MLL CXXC FP-TR=113µM;MLL CXXC HTRF=31µM
OC(Cn1cncn1)(c1ccc(F)cc1)c1ccc(Cl)cc1 (stereo unspecified) | i | i | 89µM | nt | i | i | nt | MLL CXXC Fl=?;MLL CXXC FP-TR=i;MLL CXXC HTRF=i
c1nc2n(n1)C1=C(CCCC1)C1(CCCCC1)N2 | i | i | i | i | i | 10µM | i
CCOC(=O)/C=C1\NC(C)(C)Cc2cc(OC)c(OC)cc21 | i | i | i | i | i | i | nt
CCCc1c(O)nc(SCC(=O)O)[nH]c1=O | i | i | i | i | i | i | nt
O=C(Nc1ccccn1)c1cc2cc([N+](=O)[O-])ccc2s1 | i | i | i | i | i | i | nt
CCc1ccc(CNC(=O)c2cnc3sc(N4CCOCC4)nn3c2=O)cc1 | i | nt | nt | i | nt | 3.2µM | i
O=C1NC(c2ccco2)Nc2ccccc21 (stereo unspecified) | i | i | i | i | i | 10µM | 24µM
C=Cc1c(C)/c2[n-]/c1=C\c1[n-]c(c(CC)c1C)/C=c1\[n-]c3c(c1C)C(=O)C(C(=O)[O-])C=3c1[n-]c(c(C)c1CCC(=O)[O-])\C=2.[Cu].[Na+].[Na+] (stereo unspecified) | nt | i | ? | i | ? | nt | nt | MLL CXXC Fl=45µM;MLL CXXC FP-TR=126µM;MLL CXXC HTRF=7.7µM
Cn1cc(S(=O)(=O)N2CCCC2)cc1C(=O)NCc1ccc(Cl)cc1 | i | i | nt | nt | i | i | nt
Cc1cccc(NS(=O)(=O)c2cccc(C(=O)NCC(c3ccco3)N3CCCCC3)c2)c1 (stereo unspecified) | i | nt | nt | nt | nt | 3.2µM | i
Cc1ccc(-c2cn3c(n2)sc2cc(C(=O)NCc4cccs4)ccc23)cc1 | i | nt | nt | i | nt | 7.1µM | 27µM
CCOC(=O)c1c(NC(C)=O)sc2c(OCCN(CC)CC)c(Br)ccc12 | i | i | 35µM | i | ? | i | nt | MLL CXXC Fl=113µM;MLL CXXC FP-TR=i;MLL CXXC HTRF=i
SMILES | PINK1 modulator | Menin MLL FP FL | MLL CXXC-DNA inh | Epigenetic derep | Menin-MLL TR inh | ClpP mod | ClpP inh valid | others
COc1cc(=O)n2c(c1C(=O)NC(C)c1ccco1)CCN(Cc1ccccc1C(F)(F)F)CC2 (stereo unspecified) | i | nt | nt | nt | nt | nt | nt
CCOc1ccccc1CNC(=O)c1cnc2sc(N3CCOCC3)nn2c1=O | i | nt | nt | i | nt | 2.8µM | i
COc1cc(-c2cc(C)c3cccc(OC)c3n2)cc2c1OCCN(C(=O)CC1NC(=O)c3ccccc31)C2 (stereo unspecified) | i | nt | nt | nt | nt | nt | nt
Cc1nn2c(NCC(C)C)c3c(nc2c1-c1ccccc1)CCC3 | i | i | i | i | i | 7.9µM | 4.9µM
COc1ccc(-c2ccc3nnc(SCC(=O)NCC4CCCO4)n3n2)cc1 (stereo unspecified) | i | nt | nt | nt | nt | ? | nt
Cc1ccc2oc(-c3cccc(NC(=O)c4cc(-n5cnnc5)ccc4Cl)c3)nc2c1 | ? | i | i | i | i | i | i
Cc1nc2nc(-c3cccs3)cn2nc1C | i | ? | 35µM | i | i | i | nt | MLL CXXC Fl=126µM;MLL CXXC FP-TR=i;MLL CXXC HTRF=i
CCc1ccc(NC(=O)CSc2nc(=O)n(CCCN3CCOCC3)c3c2CCCC3)cc1 | i | nt | nt | nt | nt | i | nt
CCN1CCN(c2nc3c(C)cccn3c(=O)c2/C=C(\C#N)C(=O)NCCOC)CC1 | i | i | 32µM | nt | i | i | nt | MLL CXXC Fl=i;MLL CXXC FP-TR=i;MLL CXXC HTRF=i
CCOC(=O)CNC(=O)O[C@@H]1C(=O)c2cc(Br)ccc2O[C@H]1c1ccc2c(c1)OCO2 | nt | i | nt | i | i | nt | nt
Cc1cccc2c(N3CCCC3)nc(CNS(=O)(=O)c3ccccc3Cl)nc12 | i | nt | nt | nt | nt | nt | nt
Cc1c(C(=O)N2CCN(c3ncccn3)CC2)oc2c(Cl)cccc12 | i | nt | nt | nt | nt | 3.2µM | i
O=C(O)/C=C/C(=O)c1c(-c2ccccc2)[nH]c2ccccc12 | i | i | ? | nt | i | i | nt | MLL CXXC Fl=7.1µM;MLL CXXC FP-TR=159µM;MLL CXXC HTRF=49µM
COc1cccc(OC)c1OCc1cc(C2C3CCCC=C3C(C#N)=C(N)C2(C#N)C#N)c(C)cc1C (stereo unspecified) | i | ? | i | i | i | i | nt
CCC(C)(C)C1CCC2(CC1)NC(=O)N(CC(=O)NCCc1c[nH]c3ccccc13)C2=O (stereo unspecified) | i | nt | nt | nt | nt | i | nt
Cc1cc(N)c2cc(NC(=O)Nc3ccc4nc(C)cc(N)c4c3)ccc2n1 | nt | i | nt | nt | 16µM | nt | nt | MLL CXXC Fl=8.9µM;MLL CXXC FP-TR=?;MLL CXXC HTRF=9.7µM
CCOC(=O)N1CC=C2C(C#N)=C(N)C(C#N)(C#N)[C@H](c3ccc(OCC)c(OCC)c3)[C@H]2C1 | i | i | i | i | i | i | nt
CCOc1ccccc1CNC(=O)c1cnc2sc(N3CCCCCC3)nn2c1=O | i | nt | nt | i | nt | 3.2µM | i
COc1cccc(-c2nc3cc4c(cc3cc2CN(C(=O)c2cccs2)C2CC2)CCC4)c1OC | i | nt | nt | nt | nt | nt | nt
